Source: the supplement of paper PMC10849652
Of roughly 7,900 targets only a part is listed; those with a hit were picked by preference. About 0.6% of all pairs of compound and target were hits. Unmarked numbers belong to inactive results.

Columns and labels:
Assay in all cases: log2 fold change, soluble protein after heating vs DMSO (PISA); higher = thermal stabilisation; K562 cells, 10 uM, 30 min; active = over 0.2 and 3.5 SD of the protein, either way, in both replicates (recomputed)
[1] = compound: COC1=CC=C(C=C1)CN2C=CC3=C2C=C(C=C3)C(=O)NO
Procedure, shortened: (§1)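 K562 cells at 2×10^6 cells/mL were given 10 μM compound for 30 min. Aliquots then went through 3 min of heating across 48°C-58°C, were pooled, and were extracted in PBS with 0.5% NP-40 at 4°C, and the supernatant after 21,000xg for 90 min was quantified by TMTpro 16plex LC-MS/MS with channel sums equalised. Thermal stability relative to control samples, from duplicates, is given as log2 fold change.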

[2] = compound: CON(C)C(=O)N1N=C(c2cc(F)ccc2F)S[C@@]1(CCCN)c1ccccc1 [filanesib]
Procedure, shortened: as §1

[3] = compound: CO[C@H]1C[C@@H]2CC[C@@H](C)[C@@](O)(O2)C(=O)C(=O)N2CCCC[C@H]2C(=O)O[C@H]([C@H](C)C[C@@H]2CC[C@H](n3cnnn3)[C@H](OC)C2)CC(=O)[C@H](C)/C=C(\C)[C@@H](O)[C@@H](OC)C(=O)[C@H](C)C[C@H](C)/C=C/C=C/C=C/1C [zotarolimus]
Procedure, shortened: as §1

[4] = compound: COc1cc(C(=O)O)ccc1NC(=O)[C@@H]1N[C@@H](CC(C)(C)C)[C@](C#N)(c2ccc(Cl)cc2F)[C@H]1c1cccc(Cl)c1F [idasanutlin]
Procedure, shortened: as §1

[5] = compound: COc1cc(Nc2ncc3c(n2)-c2ccc(Cl)cc2C(c2c(F)cccc2OC)=NC3)ccc1C(=O)O [alisertib]
Procedure, shortened: as §1

[6] = compound: COc1cc2nc(-c3cc(F)ccc3O)nc(N[C@@H]3CNC[C@H]3C(C)(C)O)c2cc1OC
Procedure, shortened: as §1

[7] = compound: COc1cc2ncnc(Nc3ccc(F)c(Cl)c3)c2cc1OCCCN1CCOCC1 [gefitinib]
Procedure, shortened: as §1

[8] = compound: COc1cccc2cc(-c3nc([C@H]4CC[C@H](C(=O)O)CC4)n4ncnc(N)c34)[nH]c12
Procedure, shortened: as §1

[9] = compound: CS(=O)(=O)CCNCc1ccc(-c2ccc3ncnc(Nc4ccc(OCc5cccc(F)c5)c(Cl)c4)c3c2)o1 [lapatinib]
Procedure, shortened: as §1

[10] = compound: CS(=O)(=O)N1CCN(Cc2cc3nc(-c4cccc5[nH]ncc45)nc(N4CCOCC4)c3s2)CC1 [pictilisib]
Procedure, shortened: as §1

UniProt Q9Y5M8, sequence (Q9Y5M8 whole entry, looked up): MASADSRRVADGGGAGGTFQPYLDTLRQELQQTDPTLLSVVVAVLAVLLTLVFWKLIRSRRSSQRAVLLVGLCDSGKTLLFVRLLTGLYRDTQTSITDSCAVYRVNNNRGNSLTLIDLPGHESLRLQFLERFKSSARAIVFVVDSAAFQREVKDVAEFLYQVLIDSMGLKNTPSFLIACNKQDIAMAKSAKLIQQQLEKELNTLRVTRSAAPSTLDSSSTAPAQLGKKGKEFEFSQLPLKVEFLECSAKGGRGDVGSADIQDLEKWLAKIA
UniProt P02786, sequence (P02786 whole entry, looked up): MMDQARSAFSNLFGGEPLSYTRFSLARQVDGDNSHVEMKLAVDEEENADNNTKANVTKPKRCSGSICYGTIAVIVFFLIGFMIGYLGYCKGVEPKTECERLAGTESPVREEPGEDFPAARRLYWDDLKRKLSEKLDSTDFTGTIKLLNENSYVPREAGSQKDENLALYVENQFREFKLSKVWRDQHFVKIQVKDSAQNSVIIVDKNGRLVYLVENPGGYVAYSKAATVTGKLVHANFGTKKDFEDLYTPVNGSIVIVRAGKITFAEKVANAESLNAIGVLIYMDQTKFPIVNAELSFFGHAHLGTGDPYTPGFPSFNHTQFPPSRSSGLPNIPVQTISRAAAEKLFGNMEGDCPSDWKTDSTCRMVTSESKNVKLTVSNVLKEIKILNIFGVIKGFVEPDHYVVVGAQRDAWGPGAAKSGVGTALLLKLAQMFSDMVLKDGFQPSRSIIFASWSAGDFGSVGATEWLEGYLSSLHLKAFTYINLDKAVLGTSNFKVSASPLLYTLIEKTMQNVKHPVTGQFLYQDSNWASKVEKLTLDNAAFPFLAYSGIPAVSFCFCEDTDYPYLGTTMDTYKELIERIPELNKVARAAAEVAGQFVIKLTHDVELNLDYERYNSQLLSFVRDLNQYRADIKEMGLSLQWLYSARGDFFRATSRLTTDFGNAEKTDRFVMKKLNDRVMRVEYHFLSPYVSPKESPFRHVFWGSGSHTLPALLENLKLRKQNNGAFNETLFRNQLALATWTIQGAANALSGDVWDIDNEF
UniProt O60749, sequence (O60749 whole entry, looked up): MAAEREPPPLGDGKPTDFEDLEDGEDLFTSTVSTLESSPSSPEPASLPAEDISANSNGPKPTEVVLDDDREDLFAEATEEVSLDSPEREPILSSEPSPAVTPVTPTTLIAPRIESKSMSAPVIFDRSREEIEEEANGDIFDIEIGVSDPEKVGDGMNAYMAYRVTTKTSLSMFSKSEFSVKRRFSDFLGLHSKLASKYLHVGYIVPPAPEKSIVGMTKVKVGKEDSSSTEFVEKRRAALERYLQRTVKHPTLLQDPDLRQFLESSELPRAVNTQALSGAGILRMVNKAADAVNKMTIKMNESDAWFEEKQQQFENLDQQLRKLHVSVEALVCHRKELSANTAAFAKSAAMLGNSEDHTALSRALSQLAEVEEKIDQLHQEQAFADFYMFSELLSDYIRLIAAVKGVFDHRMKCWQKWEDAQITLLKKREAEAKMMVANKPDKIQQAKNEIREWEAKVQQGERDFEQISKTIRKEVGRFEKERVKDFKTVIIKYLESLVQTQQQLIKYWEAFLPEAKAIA
UniProt Q9UP52, sequence (Q9UP52 whole entry, looked up): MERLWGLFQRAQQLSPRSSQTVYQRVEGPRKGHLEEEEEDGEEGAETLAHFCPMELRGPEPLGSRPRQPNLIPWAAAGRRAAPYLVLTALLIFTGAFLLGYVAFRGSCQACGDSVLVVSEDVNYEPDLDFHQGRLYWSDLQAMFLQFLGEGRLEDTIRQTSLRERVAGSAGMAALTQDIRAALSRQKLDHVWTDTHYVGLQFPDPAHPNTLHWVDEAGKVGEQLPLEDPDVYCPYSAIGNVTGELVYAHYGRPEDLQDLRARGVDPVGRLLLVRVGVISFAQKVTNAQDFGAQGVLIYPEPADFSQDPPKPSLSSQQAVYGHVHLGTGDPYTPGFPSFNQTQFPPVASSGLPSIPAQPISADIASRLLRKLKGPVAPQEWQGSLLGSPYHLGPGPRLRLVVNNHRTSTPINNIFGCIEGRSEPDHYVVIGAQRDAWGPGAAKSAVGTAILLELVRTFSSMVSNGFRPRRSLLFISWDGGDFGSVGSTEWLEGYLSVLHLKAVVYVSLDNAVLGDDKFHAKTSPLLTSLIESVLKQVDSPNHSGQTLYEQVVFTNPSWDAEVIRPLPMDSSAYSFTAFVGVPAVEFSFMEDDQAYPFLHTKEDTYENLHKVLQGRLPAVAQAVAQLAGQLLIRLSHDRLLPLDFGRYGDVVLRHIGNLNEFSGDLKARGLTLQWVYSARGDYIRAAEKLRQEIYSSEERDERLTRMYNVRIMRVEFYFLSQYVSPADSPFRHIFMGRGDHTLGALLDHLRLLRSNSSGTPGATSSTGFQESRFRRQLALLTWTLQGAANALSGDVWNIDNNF
UniProt P63165, sequence (P63165 whole entry, looked up): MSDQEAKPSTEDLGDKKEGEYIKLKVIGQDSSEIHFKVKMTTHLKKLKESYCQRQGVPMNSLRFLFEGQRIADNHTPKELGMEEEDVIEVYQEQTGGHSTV
UniProt Q13501, sequence (Q13501 whole entry, looked up): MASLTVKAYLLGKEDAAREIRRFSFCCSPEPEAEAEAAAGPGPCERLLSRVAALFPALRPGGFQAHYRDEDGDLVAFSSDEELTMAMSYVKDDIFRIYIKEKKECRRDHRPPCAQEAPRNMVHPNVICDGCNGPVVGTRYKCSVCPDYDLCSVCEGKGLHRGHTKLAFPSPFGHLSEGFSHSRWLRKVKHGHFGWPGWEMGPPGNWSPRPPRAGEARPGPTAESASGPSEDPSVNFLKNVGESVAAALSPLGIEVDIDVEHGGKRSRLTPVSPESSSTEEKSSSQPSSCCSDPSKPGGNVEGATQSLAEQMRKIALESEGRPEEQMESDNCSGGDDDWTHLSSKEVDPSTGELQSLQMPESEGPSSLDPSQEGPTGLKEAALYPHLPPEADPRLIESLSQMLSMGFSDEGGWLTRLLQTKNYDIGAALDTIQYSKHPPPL
UniProt Q01085, sequence (Q01085 whole entry, looked up): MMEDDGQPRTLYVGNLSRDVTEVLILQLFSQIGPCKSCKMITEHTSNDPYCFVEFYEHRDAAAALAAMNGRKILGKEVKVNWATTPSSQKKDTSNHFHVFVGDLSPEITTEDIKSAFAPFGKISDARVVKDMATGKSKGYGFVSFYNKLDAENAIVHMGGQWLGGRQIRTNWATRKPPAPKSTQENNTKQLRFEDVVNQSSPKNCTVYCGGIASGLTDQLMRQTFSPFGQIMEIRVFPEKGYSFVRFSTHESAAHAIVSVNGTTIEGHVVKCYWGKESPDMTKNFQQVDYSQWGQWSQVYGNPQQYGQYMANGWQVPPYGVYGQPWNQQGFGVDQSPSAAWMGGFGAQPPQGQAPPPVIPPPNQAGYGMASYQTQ
UniProt P31641, sequence (P31641 whole entry, looked up): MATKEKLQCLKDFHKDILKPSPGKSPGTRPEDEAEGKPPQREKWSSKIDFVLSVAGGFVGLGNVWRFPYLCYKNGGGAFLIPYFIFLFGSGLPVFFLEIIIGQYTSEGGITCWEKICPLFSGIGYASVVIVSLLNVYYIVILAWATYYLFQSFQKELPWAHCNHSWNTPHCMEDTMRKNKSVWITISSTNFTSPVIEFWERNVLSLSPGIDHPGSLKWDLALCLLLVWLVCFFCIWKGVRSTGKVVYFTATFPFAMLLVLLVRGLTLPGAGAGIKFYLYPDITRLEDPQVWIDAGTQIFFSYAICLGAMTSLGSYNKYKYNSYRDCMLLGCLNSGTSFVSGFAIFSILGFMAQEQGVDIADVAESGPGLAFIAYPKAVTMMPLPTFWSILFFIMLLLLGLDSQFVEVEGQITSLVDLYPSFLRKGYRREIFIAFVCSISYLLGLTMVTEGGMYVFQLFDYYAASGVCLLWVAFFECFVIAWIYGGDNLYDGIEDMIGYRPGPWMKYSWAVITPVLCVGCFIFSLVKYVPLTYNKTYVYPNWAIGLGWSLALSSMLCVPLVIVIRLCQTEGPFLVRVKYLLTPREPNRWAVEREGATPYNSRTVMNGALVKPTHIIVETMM
UniProt Q9BW92, sequence (Q9BW92 whole entry, looked up): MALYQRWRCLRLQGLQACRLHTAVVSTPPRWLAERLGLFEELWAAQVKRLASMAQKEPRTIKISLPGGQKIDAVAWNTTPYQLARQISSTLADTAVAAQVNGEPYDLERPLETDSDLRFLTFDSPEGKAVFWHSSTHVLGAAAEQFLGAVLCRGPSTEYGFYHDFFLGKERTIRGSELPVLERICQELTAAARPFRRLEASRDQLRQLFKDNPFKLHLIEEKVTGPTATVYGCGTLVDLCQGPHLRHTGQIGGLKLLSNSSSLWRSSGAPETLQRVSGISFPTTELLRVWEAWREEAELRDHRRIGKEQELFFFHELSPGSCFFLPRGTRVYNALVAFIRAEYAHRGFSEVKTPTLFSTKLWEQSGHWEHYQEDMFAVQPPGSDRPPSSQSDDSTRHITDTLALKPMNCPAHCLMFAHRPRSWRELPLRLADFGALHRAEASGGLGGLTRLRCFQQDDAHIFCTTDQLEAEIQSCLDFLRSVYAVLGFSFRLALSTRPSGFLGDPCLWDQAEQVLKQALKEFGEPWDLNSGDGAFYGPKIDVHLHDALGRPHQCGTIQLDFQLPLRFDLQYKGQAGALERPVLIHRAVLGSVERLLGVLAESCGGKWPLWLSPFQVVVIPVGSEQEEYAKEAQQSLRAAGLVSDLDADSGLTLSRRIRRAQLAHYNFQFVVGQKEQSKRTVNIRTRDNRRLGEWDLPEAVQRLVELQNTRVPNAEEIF
UniProt Q16594, sequence (Q16594 whole entry, looked up): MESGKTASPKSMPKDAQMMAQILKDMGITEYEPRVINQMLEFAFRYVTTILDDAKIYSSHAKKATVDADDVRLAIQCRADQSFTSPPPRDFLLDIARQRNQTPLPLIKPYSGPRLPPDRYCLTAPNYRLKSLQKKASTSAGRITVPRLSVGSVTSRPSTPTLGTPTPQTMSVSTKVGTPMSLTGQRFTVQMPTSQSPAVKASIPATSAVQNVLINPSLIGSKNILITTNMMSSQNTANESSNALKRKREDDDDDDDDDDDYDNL
UniProt P62072, sequence (P62072 whole entry, looked up): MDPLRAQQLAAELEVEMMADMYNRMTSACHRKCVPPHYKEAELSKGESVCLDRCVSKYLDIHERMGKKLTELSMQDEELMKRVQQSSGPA

Target	log2 fold change [1]	log2 fold change [2]	log2 fold change [3]	log2 fold change [4]	log2 fold change [5]	log2 fold change [6]	log2 fold change [7]	log2 fold change [8]	log2 fold change [9]	log2 fold change [10]
SLC6A6 (UniProt P31641)	-0.1	-0.013	-0.017	-0.066	-0.031	-0.066	-0.044	0.041	-0.012	0.072
SUMO1 (UniProt P63165)	-0.363	0.102	-0.183	-0.099	-0.052	-0.507 (active)	0.004	0.055	0.549 (active)	0.006
SNX2 (UniProt O60749)	0.011	-0.156	0.037	0	0.013	-0.101	-0.105	0.029	0.001	-0.104
TIAL1 isoform 2 (UniProt Q01085)	0.033	0.037	-0.016	0.026	-0.064	0.076	-0.007	0.02	0.029	0.01
SPG21 (UniProt Q9NZD8)	-0.026	0	0.063	0.03	-0.084	0.174	0.226	0.011	0.072	0.064
TAF9 (UniProt Q16594)	0.066	0.109	-0.018	0.056	-0.109	0.024	0.01	0.019	-0.028	-0.017
TARS2 (UniProt Q9BW92)	-0.487 (active)	-0.02	-0.006	-0.084	-0.021	0.044	-0.023	0.041	-0.022	0.004
TBC1D23 (UniProt Q9NUY8)	0.07	-0.184	-0.002	0.068	0.023	-0.19	-0.058	0.021	-0.053	-0.067
SRPRB (UniProt Q9Y5M8)	0.133	-0.076	0.018	-0.11	-0.021	0.136	-0.001	-0.03	0.048	-0.022
TFRC (UniProt P02786)	0.009	-0.013	-0.041	-0.027	-0.05	0.017	0.004	0.063	-0.03	0.048
SOAT1 (UniProt P35610)	0	-0.1	0.363 (active)	-0.184	-0.02	-0.118	0.137	0.045	0.068	0.067
TFR2 (UniProt Q9UP52)	-0.066	0.011	-0.06	0.035	-0.04	0.011	-0.035	0.041	-0.011	0.05
SQSTM1 (UniProt Q13501)	0.047	0.011	-0.167	0.072	-0.016	-0.136	-0.022	0.058	-0.012	-0.112
TIMM10 (UniProt P62072)	-0.043	-0.038	-0.023	-0.019	0.01	-0.12	0.015	0.03	-0.026	0.008
SLC25A38 (UniProt Q96DW6)	-0.013	-0.01	-0.029	-0.069	-0.049	0.039	0.013	0.447 (active)	-0.02	0.04
